Test results taken from PubChem BioAssay (NCI).
The panel holds about 83,000 compounds, 20% with a hit somewhere; the sample as a whole holds those more often.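 Note: values are percent growth. 100 is the growth of untreated cells, values between 100 and 0 indicate rising inhibition; between -100 and 0 indicates cell death.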 Values without a mark were called inactive. Activity calls are given as the source filed them. Rule for the calls: active = growth percent below 10; inactive = the rest.

tested on: HL-60(TB) leukemia; assay: NCI-60 one-dose screen, 48 h (100 = growth as untreated, 0 = no growth, -100 = all killed); settings: 10 µM unless noted

Structure (SMILES) | growth
Cc1cn(C2CCCCC2)c(=O)[nH]c1=O | 96.7%
N#Cc1c(-c2ccc(Cl)cc2)n(O)c2ccccc12 | -0.349% (active)
N#Cc1c(-c2ccccc2)nc(SCc2nnc(-c3ccc(Cl)cc3)o2)[nH]c1=O | 92.2%
Nc1c(C(=O)Nc2ccccc2)sc2nc3c(cc12)CN(CCc1ccccc1)CC3 | 102%
C[C@@H]1C[C@@H]([C@@H](CC2CC(=O)NC(=O)C2)OC(=O)CC(=O)c2ccccc2)C(=O)[C@@H](C)C1 | 13%
CN1CCN(Cc2ccc(NC(=O)c3[nH]ncc3Nc3ccnc4ccsc34)cc2)CC1 | -17.8% (active)
O=S(=O)(Nc1ccccc1Cl)c1ccc(-c2cnc(C3CC3)o2)cc1 | 7.9% (active)
Cn1cc(/C=C2/C(=O)Nc3ccccc32)c2ccccc21 | 85.8%
CN1CCN(Cc2ccc(NC(=O)c3cncc(C#Cc4cnc(N)c5ncccc45)c3)cc2Cl)CC1 | 21.5%
CCC(N)(C(=O)O)c1ccc(F)cc1 (stereo not given) | 87.1%
O=C/C=C/c1ccc([N+](=O)[O-])cc1 | 106%
O=C(N1CCC(CN=c2cc3n(-c4ccc(Cl)cc4)c4ccccc4nc-3cc2Nc2ccc(Cl)cc2)CC1)N1CC1 | -73.3% (active)
O=C1CCC(C(=O)NCCNCCNC(=O)C2CCC(=O)N2)N1 (stereo not given) | 89.2%
C=CCN1C(=O)c2cccc3c(-c4ccc5c(c4)ncn5C4CCCCC4)ccc(c23)C1=O | 25.5%
Nc1nc(I)c2ncn(C3OC(CO)C(O)C3O)c2n1 (stereo not given) | 99.4%
CC[C@H](C)C(=O)O[C@H]1CCC=C2C=C[C@H](C)[C@H](CC[C@@H]3CC=CC(=O)O3)[C@H]21 | -0.21% (active)
N#Cc1c(-c2ccc(Br)cc2)nc2c(N=Nc3ccc(S(N)(=O)=O)cc3)c(N)nn2c1N | 38.1%
c1csc(-c2nc(-c3cc4ccccc4c(N4CCOCC4)n3)cs2)c1 | 121%
O=[N+]([O-])c1cc([N+](=O)[O-])c(C(F)(F)F)cc1NN=C(c1ccc(O)cc1)c1ccc(O)cc1 | 103%
CC(C)(C)c1cc(C(C)(C)c2ccccc2)cc(Cc2cc(C(C)(C)c3ccccc3)cc(C(C)(C)C)c2O)c1O | 112%

Structure (SMILES) | growth
CCSc1ncnc2c1ncn2C1OC(CO)C(O)C1O (stereo not given) | 20.2%
C#C[C@H](O)/C=C/CCCCCCC#C[C@H](O)CC[C@@H](O)C#CCCCCCC/C=C/[C@@H](O)C#C | -70.8% (active)
Cn1cc(-c2csc(-c3cn(CCO)c4ccc(F)cc34)n2)c2cccnc21 | 50.2%
CC(C)[C@@H]1CC[C@]2(CO2)[C@@H]2C(=O)OCC(C(=O)O)=C[C@H]21 | -12.4% (active)
CC(C)(C)c1nn(-c2ccccc2)c2c1COCN2Cc1ccc(Cl)cc1 | 43.5%
COc1ccc(-c2csc(C3=C(O)CN(C(C)C)C3=N)n2)cc1OC | 76.4%
CCCCCC(=O)OCc1ccccc1 | 89.4%
Cc1ccc(OCC(=O)Nc2ccc(Oc3ccccc3)cc2)c([N+](=O)[O-])n1 | 69%
Oc1ccc2c(c1)CCc1ccccc1-2 | 103%
CCCCCCCCCCCCCCCC(=O)OC1[C@@H](OC(=O)CCCCCCCCCCCCCCC)[C@@H](C(=O)N[C@@H](CCCCN)C(=O)OC)O[C@H]1n1cnc2c(=O)[nH]c(NC(=O)C(C)C)nc21 (stereo not given in full) | 98.3%
COc1cc(CNS(=O)(=O)c2ccc(C)cc2)ccc1OCc1cn(-c2ccccc2)nn1 | 85.2%
COc1cc2cc(OC(C)=O)c3cc4c(cc3c2c(OC)c1OC)OCO4 | 96.6%
O=C(Nc1ccccc1)c1sc(-c2cccc(C(F)(F)F)c2)cc1O | 40.2%
Cc1cc2nc(C(Cl)Cl)nc(-c3ccccc3)n2n1 | -14.1% (active)
CCN(CC)CCCNC(=O)c1c2c(n3ccccc13)C(=O)c1ncccc1C2=O | -33.8% (active)
N#Cc1c(N)n(C2OC(CO)C(O)C2O)c2ncnc(N)c12 (stereo not given) | -67.1% (active)
CCCCCC(=O)Oc1ccc(/C(=C(\C)c2ccccc2)c2ccc(OCCN3CCCCC3)cc2)cc1 | 70.2%
O=C(Cn1c2ccccc2c2ccncc21)N/N=C/c1cc(O)c(O)c(O)c1 | 85.1%
O=S(=O)(O)CCI | 99.5%
COc1ccc2c(c1)OC13Oc4cc(OC)ccc4C=C1CCCCC3=C2 | 104%
